VACV Venus inh: inhibitors of vaccinia virus (Venus reporter); Vaccinia virus Venus reporter expression, fluorescence; Potency, µM (series often up to 36.5 µM), without a hit: at the highest dose activity change, negative = inhibition, actives largely listed as inhibitors; hit rate 0.46% among 330,000; AID 720580; calls by dose curve; tested in A549 cells; further: potency means the concentration at half of the fitted maximal effect; nearly all actives have a fitted effect of over 30% in size
FMDV inh: foot and mouth disease virus antiviral activity | AID 1159524 | FMDV antiviral cell-based qHTS | hit rate 1.2% among 410,000 | Potency, µM (doses to about 57.9 µM), for inactives: top-dose activity change, negative = inhibition, actives largely listed as inhibitors; calls by dose curve; tested in HEK293T cells; further: read-out not given here; potency means the concentration at half of the fitted maximal effect; nearly all actives have a fitted effect of over 45% in size
LASV entry inh: Lassa virus entry inhibition; Lassa virus pseudotype entry inhibition, cell reporter; hit rate 1.2% among 300,000; Potency, µM (doses to about 37.9 µM), inactives show at the top dose activity change, negative = inhibition, usual class: inhibitors; AID 540256; calls by dose curve; tested in HEK293 cells; further: potency means the concentration at half of the fitted maximal effect; nearly all actives have a fitted effect of over 50% in size
Marburg entry inh: Marburg virus entry inhibition. Potency, µM (top dose mostly 37.8 µM), inactives show at the highest dose activity change, negative = inhibition, actives largely listed as inhibitors. Marburg virus pseudotyped entry inhibition, cell reporter. hit rate 1.8% among 300,000; calls by dose curve; tested in HEK293 cells; further: potency means the concentration at half of the fitted maximal effect
HCMV antiviral: inhibitors of human cytomegalovirus. HFF cells, HCMV-luciferase reporter, 72 h; stronger effect = lower value. activity change, negative = inhibition, % at 57.5 µM. hit rate 4.5% among 410,000. AID 1259415; in the data active means activity change below about -60%; inconclusive means no clear call, values can overlap the other calls; inactive means above about -39%
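Luciferase read-out from HCMV-luciferase-infected HFFs (MOI 1 PFU/cell) 72 h post infection at 37C; compounds added after 16 h cell attachment; activity normalized between buffer-only basal and Salinomycin (10uM) inhibitor controls.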
VACV mCherry inh: inhibitors of vaccinia virus infection (mCherry reporter signal); Potency, µM (highest dose often 36.5 µM), without a hit: at the top dose activity change, negative = inhibition, most hits filed as inhibitors; hit rate 0.63% among 310,000; Vaccinia virus mCherry reporter infection, fluorescence; AID 720579; calls by dose curve; tested in A549 cells; further: potency means the concentration at half of the fitted maximal effect; nearly all actives have a fitted effect of over 35% in size
* hit, by the source's call; i = inactive; u = inconclusive; x = no result shown; + = active, no number; ! = not confirmed by another sample; [ ] = remark or other dose. An excerpt weighted towards active compounds, which were near 6.5% of everything screened. On the % scale 0 is the no-effect control and ±100 the full control effect.

SMILES	VACV Venus inh	FMDV inh	LASV entry inh	Marburg entry inh	HCMV antiviral	VACV mCherry inh
N#Cc1nc(N(c2ccccc2)c2ccccc2)nc(-n2cccc2)n1	-15%	x	x	x	x	-25%
COc1ccc(CCn2c(O)c(C=Nc3ccc(NC(C)=O)cc3)c(=O)[nH]c2=O)cc1OC	-6%	-17%	-18%[46.1 µM]	u	34	-10%
COC(=O)c1ccc(-n2c(C)cc(C(=O)CSc3cccc[n+]3[O-])c2C)cc1	x	-9%	x	x	u	x
COc1cccc(C2CC(=O)Nc3c2ccc(C)c3C)c1OC (stereo unspecified)	-12%	-28%	-25%[46.1 µM]	2%[46.1 µM]	-22	-18%
CCN(CCCNC(=O)c1cc2c(=O)[nH]c3ccc(C)cc3c2s1)c1ccc(C)cc1	-12%	-9%	12%[46.1 µM]	-10%[46.1 µM]	-18	-1%
Cc1cc(/C=C2\Cc3ccccc3C2=O)c(C)n1-c1ccccc1	-14%	13µM*	u	u	u	-14%
COc1ccc(-c2cc(=O)oc3cc(O)ccc23)cc1	-19%	-15%	u	-30%[46.1 µM]	-96*	-8%
CCOC(=O)C(CC)(CC)C(=O)/C=C/c1cccc(Br)c1	-26%	22µM*	u	u	-75*	u
CCCCN(C)C(=O)c1ccc(Nc2nc(C(N)Cc3ccc(C(F)(F)F)cc3)cs2)nc1 (stereo unspecified)	-21%	-23%	x	x	-76*	-20%
Cc1nc2cc(C(=O)OCC(=O)N(CC(C)C)C3CCS(=O)(=O)C3)ccc2n1-c1ccccc1 (stereo unspecified)	x	42%	-3%	u	-96*	x
CCOc1ccc(S(=O)(=O)Nc2ccc(C(=O)NCC3CCCO3)cc2)cc1 (stereo unspecified)	-11%	-1%	u	1%	32	-13%
C=CCN1C(=O)CSc2ccc(C(=O)NCCC3=CCCCC3)cc21	x	u	7.3µM*	u	-29	x
CCc1ccc(OCC(=O)NC(NC(=S)Nc2ccc(C)cc2C)C(Cl)(Cl)Cl)cc1 (stereo unspecified)	u	u	-27%	u	-64*	x
O=C(Nc1ccccc1)Nc1cccc(Cl)c1Cl	u	26%	u	u	104	u
COc1ccc(C(=O)/C=C/C(=O)N(CC(=O)NC2CCCCC2)CC2CCCO2)c(O)c1 (stereo unspecified)	x	7.9µM*	x	x	56	x
CC1CCN(S(=O)(=O)c2ccc(Oc3ccc([N+](=O)[O-])cc3)cc2)CC1	u	u	u	-21%	-77*	u
O=C1NC(=Nc2cccc(O)c2)S/C1=C\c1cccnc1	-16%	20%	u	u	u	-10%
CCCCCOC(=O)[C@H](C)c1c(C)[nH]c(=S)[nH]c1=O	x	x	x	4%	x	x
CC(C)N1CCc2c(sc(NC(=O)c3nc4ccccc4s3)c2C(N)=O)C1	-18%	-12%	u	2%[46.1 µM]	-36	-24%
CCO[C@H](c1cc(OC)cc([N+](=O)[O-])c1OC)[C@H](C)[C@@H](OC)[C@H](C)C=CCC(=O)OC	x	x	x	1%[14.2 µM]	x	x
CCN(CC)S(=O)(=O)c1ccc(OC)c(NC(=O)CCS(=O)(=O)Cc2ccccc2)c1	-13%	-12%	u	-1%	-69*	-19%
CC1CCN(C(=O)CCN2C(=O)/C(=C/c3cccs3)SC2=S)CC1	-26%	-11%	5.6µM*	u	6	u
CC(=O)c1c(C)[nH]c(C(=O)OCc2c(F)cccc2Cl)c1C	-28%	u	u	u	-62*	u
COc1ccc(CCNC2=C(Cl)C(=O)N(CCc3ccccc3)C2=O)cc1OC	-15%	22µM*	-26%	u	-15	-17%
OCCN1CCN(c2ncnc3c2ncn3[C@H]2CN(Cc3ccc(F)cc3)C[C@@H](CO)O2)CC1	0%	-4%	x	x	-10	-16%
CCOP(=O)(OCC)c1nc(-c2ccc(C)cc2)oc1NCc1ccccc1	0%	-3%	-15%	u	-61*	-22%
COc1ccc(C2CC(=O)c3c(C)nc(N4CCN(Cc5ccccc5)CC4)nc3C2)cc1OC (stereo unspecified)	x	11µM*	8.2µM*	18µM*	-98*	x
O=C(N/N=C/c1ccc(F)cc1)c1cc(-c2ccc3c(c2)OCO3)n[nH]1	-20%[7.34 µM]	-6%	8.9µM*	1%[46.1 µM]	46	-10%[7.34 µM]

Screening data as filed in PubChem BioAssay.
